Bioassay records: PubChem BioAssay, National Center for Advancing Translational Sciences (NCATS)
SW480 rereplic: A quantitative high throughput screen for small molecules that induce DNA re-replication in SW480 colon adenocarcinoma cells. actives 1.8% (n = 340,000). SW480 DNA re-replication, Hoechst DNA content imaging, 48 h. Potency, µM (titrated, usually from 46.1 µM), hits mostly activators; note: nearly all actives have a fitted effect of over 55% in size
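Cells (250 per well) received 23 nL compound or DMSO by pin tool and were kept 48 hr at 37 C, 5% CO2. Nuclei were then stained with Hoechst for 40 min and scanned for DNA content.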
KB-V1 MDR tox: qHTS assay for MDR1-selective chemotherapeutics: Primary screen using the drug-selected MDR subline cells KB-V1 | KB-V1 MDR cells viability, CellTiter-Glo, 72 h | Potency, µM (doses to about 46.1 µM), usual class: cytotoxic | actives 3.4% (n = 400,000); note: nearly all actives have a fitted effect of over 60% in size
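Drug-selected KB-V1 cells, grown in DMEM lacking phenol red with 10% FBS, receive compound titrations; after three days at 37 degrees C, surviving cell ATP is quantified by CellTiter-Glo luminescence and responses normalized and curve-fitted.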
MCF10A rereplic: A quantitative high throughput screen for small molecules that induce DNA re-replication in MCF 10a normal breast cells; MCF 10A DNA re-replication, Hoechst nuclear intensity, 48 h; Potency, µM (doses to about 46.1 µM), usual class: activators; actives 2.9% (n = 350,000); note: nearly all actives have a fitted effect of over 50% in size
IL-1B inflam inh: qHTS for Inhibitors of Inflammasome Signaling: IL-1-beta AlphaLISA Primary Screen. THP-1 LPS/ATP IL-1B secretion, AlphaLISA, 16 h; hits give low values. activity change, % at 57.5 µM. actives 4.7% (n = 360,000). AID 743279, 2014; in the data active = activity change below about -50%; inconclusive = mostly about -30% to -49%
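THP-1 cells pretreated 1 hr with compounds (up to 57.5 uM final), then stimulated with LPS (250 ng/mL final) plus ATP (1.25 mM final); secreted IL-1B measured by AlphaLISA after 16 hr, decreased signal indicating inhibition.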
KB-3-1 cytotox: qHTS assay for MDR1-selective chemotherapeutics: Primary screen using the parental adenocarcinoma cell KB-3-1; KB-3-1 viability, CellTiter-Glo ATP luminescence, 72 h; Potency, µM (series often up to 46.1 µM), most hits filed as cytotoxic; actives 1.4% (n = 400,000); AID 1347075, 2019; note: nearly all actives have a fitted effect of over 60% in size
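72 h, 37 °C compound treatment of KB-3-1 parental cells; CellTiter-Glo added, 10 min, luminescence read. Data corrected against DMSO-only plates and normalized before curve fitting.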
Hits are given with their value; - = inactive; ? = inconclusive; . = no result shown; ! = a repeat was not active. Hits are enriched below; roughly 9.9% of the tested compounds scored in any of these assays. Unless noted, calls come from the whole dose curve; as a rule, active = well fitted curve in the direction sought with a large enough effect; inconclusive = small, poorly fitted or top-dose-only effect, or another doubt; inactive = no such curve, though single readings can be large; an effect the other way counts as inactive or inconclusive.

SMILES | SW480 rereplic | KB-V1 MDR tox | MCF10A rereplic | IL-1B inflam inh | KB-3-1 cytotox
CC(C)(C)c1ccc(S(=O)(=O)NC(=O)C2(C)CCN2C(=O)C2(c3ccccc3)CC2)cc1 (centres undefined) | . | - | . | - | -
COc1ccccc1-n1cnnc1SCc1csc(-c2ccccc2)n1 | - | - | - | - | -
CCC(C(=O)NC1CCCC1)N(Cc1cccs1)C(=O)Cn1nnc(-c2ccc(OC)c(OC)c2)n1 (centres undefined) | - | - | - | ? | -
O=c1c2ccccc2sn1-c1cc(S(=O)(=O)N2CCOCC2)ccc1N1CCCCC1 | . | - | . | . | -
CN(C)CCCN(C(=O)c1ccc2c(c1)CCCC2)c1nc2cc3c(cc2s1)OCO3 | ? | - | 16.4µM | -86.2 | ?
Cc1cccc(OC(=O)NCCOC(=O)N(O)c2ccc(Cl)cc2)c1 | ? | ? | - | -78.8 | -
CCN(c1ccc(C)c(C)c1)S(=O)(=O)c1ccc2c(c1)CCN2C(=O)CCC(=O)O | ? | - | 21µM | - | -
CCCCCCC(O)(c1ccc(OC)cc1)C(CN1CCOCC1)c1ccccc1 (centres undefined) | ? | ? | ? | ? | 18.4µM
CCCn1nc(C(=O)N(C)CC(=O)Nc2ccc(OCC)c(OCC)c2)c2ccccc2c1=O | - | - | - | - | -
CCN1CCN(CCCNC(=O)c2ccc3c(Cl)c4c(nc3c2)CCCC4)CC1 | ? | - | ? | . | ?
CNC(=O)c1c(NC(=O)c2ccco2)sc2c1CCCC2 | - | - | - | -81 | -
CCOc1ccc(NC(=O)c2cccc(N3CCCS3(=O)=O)c2)cc1 | . | - | . | . | -
CCCN(CC(=O)Nc1ccccc1C)C(=O)CCCNC(=O)c1ccc(Cl)cc1 | - | ? | - | - | -
Nc1nc(SCc2nc(-c3ccccc3)no2)[nH]c(=O)c1-c1ccccc1 | - | 18.4µM | - | - | -
Cc1cc(C)cc(NC(=O)CCn2cnc3cc(C)c(C)cc32)c1 | - | ? | - | ? | -
CCC(Sc1nc2sc(C(=O)OC)c(C)c2c(=O)n1N)C(=O)N(CC)CC (centres undefined) | - | 3.66µM | - | - | -
Cc1cc2oc(=O)cc(CN(C)Cc3cccc(F)c3)c2cc1C | ? | - | - | - | -
CC1CN(c2ccc([N+](=O)[O-])c(NCCOc3ccccc3)c2)CC(C)N1 (centres undefined) | - | ? | - | -59 | -
Cc1nc2ccccc2n1CCc1nc2c3ccccc3nc(=S)n2[nH]1 | - | - | - | - | -
Cc1ccc(C(C)C)c(OCCSc2nc3ccccc3n2CC(O)CO)c1 (centres undefined) | . | - | . | . | -
Cc1c(N)c(C(C)(C)C)cc(C(C)(C)C)c1[N+](=O)[O-] | - | - | 18.4µM | - | -
Cc1nn(Cc2c(Cl)cccc2Cl)c(C)c1NC(=O)c1sc2ccccc2c1Cl | ? | - | 10µM | - | -
COc1cc(NC(=O)CN2C(=O)c3ccccc3Sc3ccc(C(=O)N4CCCC4)cc32)cc(OC)c1 | . | - | . | . | -
Oc1ccccc1C1N=C(c2ccccc2)NC(c2ccccc2)=N1 | - | - | - | -55 | -
Cc1ccc(/C=C2\Sc3ccccc3C2=O)s1 | - | - | 23µM | - | -
SMILES | SW480 rereplic | KB-V1 MDR tox | MCF10A rereplic | IL-1B inflam inh | KB-3-1 cytotox
COc1cccc2sc(Nc3nc(-c4cc5ccccc5oc4=O)cs3)nc12 | 5.2µM | 8.2µM | 1.3µM | - | ?
C=Cn1cc[n+](CC(=O)c2ccc(Cl)c(Cl)c2)c1 | ? | ? | - | - | -
O=C1Nc2ccccc2N(O)N1c1cc(-c2ccc(Cl)cc2)[nH]n1 | - | ? | - | - | -
Cc1c(C(=O)OCC(=O)NCCN2C(=O)CSC2=O)oc2c1ccc1ccccc12 | ? | 23.1µM | ? | - | -
CCCN(CC(=O)Nc1ccccc1C)C(=O)COc1c(C)cccc1C | - | - | - | - | -
CN(C)CCN[C@H]1CCC2C3CC=C4C[C@@H](O)CC[C@]4(C)C3CC[C@@]21C (some centres undefined) | ? | - | 21µM | - | -
O=C(C1=C[C@H](c2ccc(Br)cc2)C[C@H](OCCCCO)O1)N1CCN(Cc2ccc3c(c2)OCO3)CC1 | - | ? | 18µM | ? | -
CCC(/C=C1\Sc2ccc(OC)cc2N1CC)=C\c1sc2ccc(OC)cc2[n+]1CCCS(=O)(=O)[O-] | - | - | - | ? | ?
COc1ccc(CCn2c(=N)c(C(=O)NCCN3CCOCC3)cc3c(=O)n4cccc(C)c4nc32)cc1OC | 16.4µM | - | ? | ? | -
